Hits are enriched below; roughly 32% of the tested compounds scored in any of these assays.
PostGolgi yeast: growth inhibition of a yeast mutant, post-Golgi transport screen. 98,000 tested, 0.9% active. inhibition, % at 10 µM. post-Golgi transport phenotypic cell assay;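 also: yeast cells grown in 1536-well plates; yeast grown about 18 h at 30C before absorbance read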
CYP2C19 act: activators of human cytochrome P450 2C19; 96,000 tested, under 10 active; recombinant CYP2C19, luciferin-H EGE luminescence; stronger effect = higher value; 0 = fully inhibited enzyme, 1 = untreated enzyme; P33261; activation factor at 5 µM;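 active = activation factor of at least 2 at 5 µM in the primary screen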
Target sequence (P33261 whole entry, looked up): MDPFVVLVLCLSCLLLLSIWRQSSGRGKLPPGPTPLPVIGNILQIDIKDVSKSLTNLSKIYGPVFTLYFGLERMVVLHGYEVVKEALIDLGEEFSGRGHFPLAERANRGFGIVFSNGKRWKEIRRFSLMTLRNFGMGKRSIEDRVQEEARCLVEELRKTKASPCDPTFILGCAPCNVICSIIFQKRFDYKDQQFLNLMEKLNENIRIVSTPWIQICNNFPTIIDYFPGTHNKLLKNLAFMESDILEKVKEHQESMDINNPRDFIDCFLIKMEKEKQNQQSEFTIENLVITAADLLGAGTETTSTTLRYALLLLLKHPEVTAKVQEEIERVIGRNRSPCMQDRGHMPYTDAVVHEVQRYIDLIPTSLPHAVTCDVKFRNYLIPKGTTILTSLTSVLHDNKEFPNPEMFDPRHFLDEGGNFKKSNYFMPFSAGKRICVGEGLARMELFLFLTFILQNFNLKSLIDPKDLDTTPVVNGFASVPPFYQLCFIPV
CYP2C9 inh: blocks human cytochrome P450 2C9 | CYP2C9 Supersomes, luciferin-H conversion, luminescence | inhibition, % at 5 µM | 96,000 tested, 20% active | AID 777;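 active = blocking of liver enzyme CYP2C9 beyond about 50% at 5 µM, limit read from the data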
CYP2C9 act: CYP2C9 (human) activation | activation factor at 5 µM | P11712 | recombinant CYP2C9, luciferin-H conversion, luminescence; stronger effect = higher value; factor 1 = untreated enzyme, 0 = blocked | 96,000 tested, 1.4% active | AID 1024;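 active = activation factor of 2 or more for CYP2C9 at a 5 µM dose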
CYP2C19 inhib: human CYP2C19 inhibition; P33261; CYP2C19 Supersomes, luciferin-H EGE luminescence, 30 min; inhibition, % at 5 µM; 96,000 tested, 21% active; AID 778;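 active = CYP2C19 inhibition above a set limit at 5 µM in the primary screen, cut at about 50% in these data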
PostGolgi ctrl: yeast control strain growth, post-Golgi counter-screen; efflux-deficient yeast background strain, growth absorbance A615, 16 h; inhibition, % at 10 µM; 98,000 tested, 5% active; AID 738
Hits are given with their value; – = inactive; · = not tested or not shown. Rule as the data show it, unless noted: active = inhibition above about 30%; inactive = the rest.

SMILES	PostGolgi yeast	CYP2C19 act	CYP2C9 inh	CYP2C9 act	CYP2C19 inhib	PostGolgi ctrl
COc1ccc(CNC(=O)C2=C(C)C(=O)OC23CCC(C)CC3)cc1 (centres undefined)	–	–	–	–	54.8	–
Cc1ccc(C)c(N2CCN(C(=O)c3cc4ccccc4oc3=O)CC2)c1	–	–	–	–	–	–
COc1cccc(NC(=O)CN2CCN(S(=O)(=O)c3ccc(C(C)C)cc3)CC2)c1	–	–	–	–	87	–
CCN(CC)S(=O)(=O)c1ccc2c(c1)nc(CCC(=O)OCC(=O)N1CCc3ccccc31)n2C	–	–	–	–	–	–
COc1cccc(OC)c1C(=O)N1CCN(S(=O)(=O)c2ccccc2)CC1	–	–	73.8	–	53.3	–
CC(C)(C)CNc1cc(N2CCCC2)ccc1[N+](=O)[O-]	–	–	–	–	–	–
C=CCNC(=O)C(=O)c1cccn1-c1ccsc1C(=O)OC	–	–	–	–	93.2	–
COC(=O)c1nc(C(=O)OC)c(C(=O)OC)nc1C(=O)OC	–	–	–	–	–	–
COc1ccccc1Nc1nc(N)nc(CN2CCC(Cc3ccccc3)CC2)n1	–	–	72	–	50	–
COc1ccc(OCC(=O)N(C)Cc2ccccc2)cc1	–	–	–	–	97	–
COc1ccc(CNC(=O)Cn2cc([N+](=O)[O-])nc2C)cc1	–	–	–	–	–	–
Cc1ccc(S(=O)(=O)NC(=O)Nc2nnc(C3CC3)s2)cc1	–	–	–	–	–	–
Cc1ccc(S(=O)(=O)N2CN(Cc3ccco3)c3nc4ccccc4nc32)cc1	–	–	90	–	76	–
CCCN(CCC)C(=O)Cn1c(=O)n(CCC(=O)NCCc2ccccc2)c(=O)c2ccccc21	–	–	72.3	–	–	–
COc1ccc(/C(N)=C/C(=O)C(C)(C)C)cc1	–	–	–	–	74	–
COc1ccc(N(CC(O)Cn2c3ccccc3c3ccccc32)S(=O)(=O)c2ccccc2)cc1 (centres undefined)	–	–	69.8	–	82.6	–
Clc1ccc(-c2cc(COc3ccc4ccccc4c3)no2)cc1	–	–	–	–	–	–
CC(C)(C)n1nc2c(c1NC(=O)COc1ccc3ccccc3c1)CS(=O)(=O)C2	–	–	–	–	–	–
O=C(Nc1cccc(-c2cn3ccccc3n2)c1)C1CC1	–	–	–	–	–	–
Cn1c(=O)n(Cc2ccccc2)c(=O)c2c1nc1n2CCS1	–	–	85.1	–	57.0	–
CCCCC(=O)OCC(=O)Nc1ccc(OC(F)F)cc1	–	–	–	–	–	–
N#CCCNC(=O)CCN1CCOCC1	–	–	–	–	–	–
Cc1ccc(NC(=O)CCN2CCN(C/C=C/c3ccccc3)CC2)cc1	–	–	–	–	–	–
CCCCc1ccc(NS(=O)(=O)N(C)C)cc1	–	–	94	–	65	–
CC(C)C(c1nnnn1Cc1ccccc1)N1CCc2ccccc2C1 (centres undefined)	–	–	53	–	–	–
SMILES	PostGolgi yeast	CYP2C19 act	CYP2C9 inh	CYP2C9 act	CYP2C19 inhib	PostGolgi ctrl
O=C(N1CCOCC1)N1c2ccccc2Sc2ccccc21	–	–	–	–	55	–
Cc1ccsc1C(=O)OCC(=O)Nc1sccc1C(N)=O	–	–	–	–	–	–
O=C(CCn1[nH]c(=O)c2ccccc2c1=O)OC1CCCCC1	–	–	–	–	81	–
O=C1CC(N(C(=O)c2ccco2)c2ccc(F)cc2)C(=O)N1c1ccc(F)cc1 (centres undefined)	–	–	–	–	–	–
CC1S/C(=C(\C#N)C(N)=O)N(c2ccc(F)cc2)C1=O (centres undefined)	–	–	–	–	–	–
CCN1c2ccccc2-c2nc3ccccc3n2C1c1ccco1 (centres undefined)	–	–	59	–	–	–
COc1ccc2c(c1OC)C(=O)OC2C1c2c(cc3c(c2OC)OCO3)CCN1C (centres undefined)	–	–	89	–	89	–
O=C(c1cccc(F)c1)N1CCN(Cc2c[nH]c3ccccc23)CC1	–	–	–	–	–	–
O=C(NCc1ccco1)c1cc(-c2cccnc2)nc2ccccc12	–	–	70	–	–	–
CC(=O)c1c(C(C)=O)c(C)n(NC(=O)c2ccncc2)c1C	–	–	–	–	88.8	–
